Experimental findings from PubChem BioAssay (Tox21) are described below.

Where “and” joins values, the source holds several entries; their conditions need not be identical. Equal values may be shown once. Records with an inconclusive call do not appear. The source holds several records for some structures; these can differ, active in one and inactive in another. Calls of active or inactive are those of the source. Unless noted, the call rests on the fitted dose curve; in most records, active means well fitted curve in the direction sought with a large enough effect in the repeat runs; inconclusive means weak or mixed curves; inactive means no such curve, though single readings can be large; an effect the other way counts as inactive or inconclusive.

The nature of test [1]: A CellTox Green Cytotoxicity Assay to monitor cytotoxicity in HEK293 cells - 32 hour (AID 1224881). Further: nearly all actives have a fitted effect of over 40% in size. Further: potency means the concentration at half of the fitted maximal effect. The gist of the method:
(§1)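 Cells (HEK293, 600/well) and dye reagent are dispensed together. After 5 h at 37 C, 23 nL compound is pinned in. Plates stay at 37 C for 40 h with fluorescence read at 0h, 8h, 16h, 24h, 32h and 40h.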

Test [2] is described as follows: A CellTox Green Cytotoxicity Assay to monitor cytotoxicity in HepG2 cells - 0 hour (AID 1224882). Further: nearly all actives have a fitted effect of over 35% in size. The gist of the method:
(§2)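 Cells and non-lytic dye reagent are dispensed together (600 HepG2 cells/well) and incubated 5 h before DMSO compound transfer. Kinetic fluorescence is then recorded in the same wells during 40 h at 37 C.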

Test [3] in a line: A CellTox Green Cytotoxicity Assay to monitor cytotoxicity in HepG2 cells - 32 hour (AID 1224883). Further: nearly all actives have a fitted effect of over 50% in size. Further: potency means the concentration at half of the fitted maximal effect. The gist of the method:
as §2

Test [4] in a line: A CellTox Green Cytotoxicity Assay to monitor cytotoxicity in HEK293 cells - 8 hour (AID 1224884). Further: nearly all actives have a fitted effect of over 35% in size. Further: potency means the concentration at half of the fitted maximal effect. The gist of the method: as §1
Test [5] can be described thus: qHTS RealTime-Glo MT Cell Viability Assay in HepG2 cells - 16 hour (AID 1224885). Further: nearly all actives have a fitted effect of over 50% in size. Further: potency means the concentration at half of the fitted maximal effect. The gist of the method: (§3)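 Cells + NanoLuc/prosubstrate dispensed (600 cells/well) → 5 h at 37 C/5% CO2 → compounds in DMSO transferred → 40 h incubation at 37 C, luminescence read at 0, 8, 16, 24, 32, 40 h.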
Test [6] in a line: qHTS RealTime-Glo MT Cell Viability Assay in HEK293 cells - 24 hour (AID 1224886). Further: nearly all actives have a fitted effect of over 50% in size. Further: potency means the concentration at half of the fitted maximal effect. The gist of the method:
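Tox21 10K qHTS, HEK293, 600 cells/well, RealTime-Glo reagent co-dispensed with cells; 5 h preincubation, compound by pintool, 37 C, luminescence at 0–40 h.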

A short description of test [7]: qHTS RealTime-Glo MT Cell Viability Assay in HEK293 cells - 8 hour (AID 1224887). Further: nearly all actives have a fitted effect of over 50% in size. Further: potency means the concentration at half of the fitted maximal effect. The gist of the method: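 Real-time viability in HEK293: signal arises when living cells convert a prosubstrate for NanoLuc in the medium, so luminescence tracks viable cell number. Compound (23 nL, DMSO) added 5 h post-seeding; kinetic reads at 0–40 h, 37 C.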
The nature of test [8]: A CellTox Green Cytotoxicity Assay to monitor cytotoxicity in HEK293 cells - 16 hour (AID 1224888). Further: nearly all actives have a fitted effect of over 35% in size. Further: potency means the concentration at half of the fitted maximal effect. The gist of the method: as §1
A short description of test [9]: qHTS RealTime-Glo MT Cell Viability Assay in HepG2 cells - 0 hour (AID 1224889). Further: nearly all actives have a fitted effect of over 50% in size. The gist of the method: as §3
A short description of test [10]: A CellTox Green Cytotoxicity Assay to monitor cytotoxicity in HepG2 cells - 8 hour (AID 1224890). Further: nearly all actives have a fitted effect of over 45% in size. Further: potency means the concentration at half of the fitted maximal effect. The gist of the method: as §2
Test [11] in a line: qHTS assay to identify small molecule antagonists of the estrogen receptor alpha (ER-alpha) signaling pathway using the BG1 cell line in the presence of 0.1 nM 17-beta-estradiol - cell viability counter screen (AID 1259241). Further: nearly all actives have a fitted effect of over 40% in size. Further: potency means the concentration at half of the fitted maximal effect. The gist of the method: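 CellTiter-Fluor read (30 min, 37C) on ER-alpha/ERE-luc VM7Luc4E2 cells; 22 hr compound treatment; agonist 0.1 nM E2 final; same-well multiplex.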

A short description of test [12]: qHTS assay to identify small molecule antagonists of the androgen receptor (AR) signaling pathway using the MDA cell line in the presence of 0.5 nM R1881 - cell viability counter screen (AID 1259242). Further: nearly all actives have a fitted effect of over 45% in size. The gist of the method:
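Steps: plate MDA-kb2 cells, rest 5 hr at 37C without CO2; pin in compounds in DMSO; add R1881 to 0.5 nM final; incubate 16 hr; add CellTiter-Fluor, 30 min; read fluorescence.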

For test [13], the target named is Estrogen receptor (Homo sapiens) (UniProt P03372). The experiment in a line: qHTS assay to identify small molecule antagonists of the estrogen receptor alpha (ER-alpha) signaling pathway using the BG1 cell line in the presence of 0.1 nM 17-beta-estradiol (AID 1259244). Further: nearly all actives have a fitted effect of over 50% in size. Further: potency means the concentration at half of the fitted maximal effect. The gist of the method:
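Antagonist mode: compounds in DMSO are pinned onto VM7Luc4E2 reporter cells, 0.1 nM final 17beta-estradiol is added, and after 22 h at 37C luciferase luminescence is measured with ONE-Glo.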

The nature of test [14]: qHTS assay to identify small molecule HDAC inhibitors (AID 1259364).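 Further: wild-type HCT-116 cells with endogenous class I/II HDAC activity; top concentration of the series differs between compounds; nearly all actives have a fitted effect of over 45% in size.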 The gist of the method:
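Cells (HCT-116, wild type) are seeded at 1,500 per well, incubated overnight, treated with compound in DMSO for 2 hr, then developed with HDAC-Glo I/II reagent for 30 min at room temperature.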

Test [15] in a line: qHTS assay to identify small molecule agonists of the sonic hedgehog signaling (Shh) pathway - cell viability counter screen (AID 1259366). Further: nearly all actives have a fitted effect of over 50% in size. Further: potency means the concentration at half of the fitted maximal effect. The gist of the method: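 Fluorescence from CellTiter-Fluor reports live cells in this counter screen. NIH/3T3-derived Gli1-Luc reporter cells receive test compounds for 24hr at 37C; reagent goes in at 23hr.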
Test [16] can be described thus: qHTS assay to identify small molecule antagonists of the sonic hedgehog signaling (Shh) pathway - cell viability counter screen (AID 1259367). Further: nearly all actives have a fitted effect of over 55% in size. Further: potency means the concentration at half of the fitted maximal effect. The gist of the method: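 Cytotoxicity was assessed in parallel with Shh reporter activity by measuring live-cell protease fluorescence (CellTiter-Fluor) in NIH/3T3 cells stably carrying Gli1-Luc, treated with compound under conditioned medium stimulation for 23 hr plus 1 hr reagent incubation.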

The nature of test [17]: qHTS assay to identify small molecule agonists of the sonic hedgehog signaling (Shh) pathway (AID 1259368; calls by dose curve;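 further: NIH/3T3-derived 3T3Gli1-Luc cells carrying a stable Gli1-driven firefly luciferase reporter; series mostly up to about 92 µM; nearly all actives have a fitted effect of over 15% in size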). The gist of the method: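 Cells of a mouse NIH/3T3 clone stably expressing luciferase under the Gli1 transcriptional response element are exposed to test chemicals for 24 hr at 37 C. Pathway activation is detected as a rise in luminescence.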
Test [18] deals with Androgen receptor (Homo sapiens) (UniProt P10275). Briefly: qHTS assay to identify small molecule antagonists of the androgen receptor (AR) signaling pathway using the MDA cell line in the presence of 0.5 nM R1881 (AID 1259243). Further: nearly all actives have a fitted effect of over 50% in size. The gist of the method: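 Stably transfected MDA-kb2 cells express luciferase from an MMTV promoter bearing both AR and GR response elements. Compounds plus 0.5 nM R1881 (final) were incubated 16 hr at 37C without CO2, then luminescence measured.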
Sequence of Androgen receptor (Homo sapiens) (P10275 whole entry, looked up): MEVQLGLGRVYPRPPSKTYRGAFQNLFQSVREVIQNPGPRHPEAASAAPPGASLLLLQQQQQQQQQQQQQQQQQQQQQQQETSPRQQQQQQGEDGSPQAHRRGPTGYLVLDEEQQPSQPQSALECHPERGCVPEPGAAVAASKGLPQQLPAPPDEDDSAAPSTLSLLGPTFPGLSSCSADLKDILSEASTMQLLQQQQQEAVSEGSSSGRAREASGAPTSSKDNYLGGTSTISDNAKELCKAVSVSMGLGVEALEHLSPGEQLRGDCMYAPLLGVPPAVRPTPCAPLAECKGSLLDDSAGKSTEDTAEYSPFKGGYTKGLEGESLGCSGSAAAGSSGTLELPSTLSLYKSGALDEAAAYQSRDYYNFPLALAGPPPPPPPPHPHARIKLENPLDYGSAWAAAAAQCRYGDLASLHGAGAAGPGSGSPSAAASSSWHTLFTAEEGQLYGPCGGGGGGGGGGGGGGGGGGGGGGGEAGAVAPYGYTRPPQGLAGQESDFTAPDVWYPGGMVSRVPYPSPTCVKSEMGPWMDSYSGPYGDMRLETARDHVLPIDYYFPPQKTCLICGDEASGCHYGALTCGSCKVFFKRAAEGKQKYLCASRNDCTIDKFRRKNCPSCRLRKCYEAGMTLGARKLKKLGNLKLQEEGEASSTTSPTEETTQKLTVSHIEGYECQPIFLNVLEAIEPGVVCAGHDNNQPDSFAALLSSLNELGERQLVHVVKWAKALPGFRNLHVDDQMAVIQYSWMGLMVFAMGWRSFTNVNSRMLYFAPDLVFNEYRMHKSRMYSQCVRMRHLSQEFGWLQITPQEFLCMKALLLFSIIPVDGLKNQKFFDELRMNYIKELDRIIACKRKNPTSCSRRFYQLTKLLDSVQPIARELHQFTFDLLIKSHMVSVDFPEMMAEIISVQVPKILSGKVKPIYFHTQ

A short description of test [19]: qHTS assay to identify small molecule phospholipidosis (PLD) inducers (AID 1259344; active means well fitted curve in the direction sought with a large enough effect; an effect the other way counts as inactive or inconclusive). The gist of the method: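 Cells (HepG2, 900 per well) attach for 4 h, receive LipidTOX Red and compound together, incubate 24 h at 37 C, are fixed 30 min with paraformaldehyde/Hoechst, then imaged at one site per well.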
Test [20] can be described thus: qHTS assay to identify small molecule HDAC inhibitors - cell viability counter screen (AID 1259365). Further: nearly all actives have a fitted effect of over 50% in size. Further: potency means the concentration at half of the fitted maximal effect. The gist of the method: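 To flag cytotoxic hits, 1,500 wild-type HCT-116 cells per well, plated the day before, receive test compounds for 2hr at 37 C before CellTiter-Glo reagent and a luminescence read.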

Sequence of Estrogen receptor (Homo sapiens) (P03372 whole entry, looked up): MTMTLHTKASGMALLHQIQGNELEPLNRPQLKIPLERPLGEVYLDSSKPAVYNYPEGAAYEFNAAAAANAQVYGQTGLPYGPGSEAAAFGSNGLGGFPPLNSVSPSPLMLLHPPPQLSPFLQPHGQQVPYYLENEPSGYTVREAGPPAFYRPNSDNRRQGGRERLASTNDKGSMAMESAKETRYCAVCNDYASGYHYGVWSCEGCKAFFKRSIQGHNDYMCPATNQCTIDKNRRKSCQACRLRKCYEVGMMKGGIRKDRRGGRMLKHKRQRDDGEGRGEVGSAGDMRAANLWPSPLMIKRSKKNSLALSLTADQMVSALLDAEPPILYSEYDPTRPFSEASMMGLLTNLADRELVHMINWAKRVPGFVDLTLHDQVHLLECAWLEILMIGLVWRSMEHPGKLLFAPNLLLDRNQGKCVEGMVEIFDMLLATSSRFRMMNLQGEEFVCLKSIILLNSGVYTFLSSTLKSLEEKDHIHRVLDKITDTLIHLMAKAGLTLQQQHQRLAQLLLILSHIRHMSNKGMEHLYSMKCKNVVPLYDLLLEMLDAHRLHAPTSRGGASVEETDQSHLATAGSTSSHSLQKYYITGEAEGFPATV

On to `C=C(C)C#N`, for which the Potency entry in [1], in test [2], in test [3], in test [4], in test [5] and in test [7] was “inactive” each time. The Potency result in [8], in test [9], in test [10], in [11], in test [12] and in test [13] was “inactive” each time. The Potency result in test [14], in test [15], in test [16] and in test [17] was “inactive” throughout. Moreover, the Potency entry in test [6] was “inactive and 13.8 µM (active)”.
With `CC(C)=CC1C(C(=O)OCN2C(=O)C3=C(CCCC3)C2=O)C1(C)C` (centres undefined), the Potency entry in test [1], in test [2], in test [3], in test [4], in [5] and in [6] was “inactive” each time. Besides, the Potency result in [7], in test [8], in [9], in test [10], in [11] and in [12] was “inactive” in each case. Also, the Potency entry in test [18], in test [14], in test [20], in [16] and in [17] was “inactive” in each case. Besides, in [19], the compound was classed as inactive.
As for `CCCCCCCC[N+](C)(CCCCCCCC)CCCCCCCC`, the Potency is 17.3 µM (active) and 27.6 µM (active) and 11 µM (active) in test [1]; 8.69 µM (active) and 19.5 µM (active) and 13.8 µM (active) in test [3]; 24.5 µM (active) and 13.8 µM (active) in test [4]; 15.5 µM (active) and 21.9 µM (active) and 13.8 µM (active) in test [5]; 548 nM (active) and 138 nM (active) and 2.19 µM (active) in [6]; 9.75 µM (active) and 21.9 µM (active) and 15.5 µM (active) in test [7]. For the same compound, the Potency in [8] is 24.5 µM (active) and 24.6 µM (active) and 15.5 µM (active); in test [10], 21.8 µM (active) and 39 µM (active) and 21.9 µM (active); in test [11], 24.3 µM (active) and 27.3 µM (active) and 48.6 µM (active); in test [13], 1.22 µM (active) and 15.4 µM (active); in [20], “inactive and 61.1 µM (active)”; in test [16] it was 61 µM (active) and 10.9 µM (active) and 24.3 µM (active). Also, the Potency result in test [2], in test [9], in test [14] and in test [17] was “inactive” in each case.
Consider `CCOS(=O)(=O)OCC`, for which the Potency entry in [1], in test [2], in test [3], in test [4], in test [5] and in test [6] was “inactive” in each case. Moreover, the Potency entry in test [7], in test [8], in test [9], in [10], in [11] and in test [12] was “inactive” each time. Further, the Potency result in test [13], in test [14], in [16] and in test [17] was “inactive” in each case.
As for `Cc1cc(Cl)ccc1N=CN(C)C`, the Potency result in [1], in test [2], in test [3], in [4], in [5] and in test [6] was “inactive” each time. For the same compound, the Potency entry in test [7], in test [8], in test [9], in [10], in test [11] and in test [12] was “inactive” each time. Besides, the Potency entry in test [14], in test [16] and in test [17] was “inactive” each time.
In the case of `CCCCCCCCCc1ccc(O)cc1`, the Potency entry in test [1], in test [2], in [4], in [5], in test [8] and in test [9] was “inactive” throughout. Also, the Potency entry in [10], in [11], in test [12], in test [13], in test [14] and in test [15] was “inactive” each time. In addition, the Potency entry in test [16] and in test [17] was “inactive” each time. Moreover, the Potency in [3] was 39.3 µM (active) and 34.7 µM (active); in test [6] it was 7.84 µM (active) and 4.9 µM (active); in test [7], 6.99 µM (active) and 4.36 µM (active).
Consider `CN(C)c1nc(=O)n(C2CCCCC2)c(=O)n1C`, for which the Potency entry in test [1], in test [2], in test [3], in test [4], in test [5] and in test [6] was “inactive” each time. For the same compound, the Potency result in test [7], in test [8], in test [9], in [10], in [11] and in test [12] was “inactive” throughout. The Potency entry in test [13], in test [14], in [20], in [15], in test [16] and in test [17] was “inactive” in each case.
Regarding `CCOP(=S)(OCC)SCSC(C)(C)C`, the Potency entry in test [1], in test [2], in test [3], in test [4], in test [5] and in test [6] was “inactive” throughout. Also, the Potency entry in test [7], in test [8], in [9], in [10], in test [11] and in test [13] was “inactive” in each case. Further, the Potency result in test [14], in test [20] and in [16] was “inactive” throughout.
As to `N#CCCCCC#N`, the Potency result in [1], in [2], in [3], in [4], in [5] and in test [6] was “inactive” throughout. In addition, the Potency result in test [7], in test [8], in test [9], in test [10], in test [11] and in test [14] was “inactive” each time. The Potency entry in test [15] and in [16] was “inactive” throughout.
As to `[CH3][Sn]([Cl])([Cl])[Cl]`, the Potency entry in [1], in test [2], in [3], in [4], in test [5] and in test [6] was “inactive” each time. Further, the Potency result in test [7], in test [8], in [9], in [10], in test [11] and in test [12] was “inactive” in each case. Besides, the Potency entry in test [14], in test [20] and in test [16] was “inactive” each time.
Take `CCCCOC(=O)COC(=O)c1ccccc1C(=O)OCCCC`: the Potency entry in test [1], in test [2], in test [3], in test [4], in [5] and in [6] was “inactive” each time. Further, the Potency result in test [7], in test [8], in test [9], in test [10], in test [11] and in test [13] was “inactive” each time. Moreover, the Potency result in test [14], in test [15], in test [16] and in [17] was “inactive” each time.
As for `OCCOCCO`, the Potency entry in test [1], in test [2], in test [3], in [4], in test [5] and in [6] was “inactive” each time. In addition, the Potency entry in test [7], in test [8], in test [9], in test [10], in [11] and in test [12] was “inactive” throughout. Besides, the Potency result in test [13], in [14] and in test [20] was “inactive” each time. Also, the Potency in test [15] is 56.1 µM (active) and inactive; in test [16] it was 14.1 µM (active) and inactive.
